Experimental data taken from PubChem BioAssay.
The source made the active and inactive calls. Unless noted, the rule behind the calls is not given here.

Experiments:
[1] = anti-His antibody binders, primary screen, artefact control for SMM control protein annotation, biochemical, small-molecule microarray, 635 nm fluorescence (AID 1128); details: anti-His Alexa647 antibody binding, higher = more signal;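 note: score merges feature fluorescence with signal-to-noise for each printed compound spot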
[2] = test system: Human papillomavirus type 1a E7 protein (residues 1-88); assay: HPV1a E7 small-molecule binders, primary screen, biochemical, small-molecule microarray, residues 1-88, 635 nm (AID 1129); details: small-molecule microarray binding, fluorescence 635 nm; higher = more signal
[3] = molecular target: Focal adhesion kinase 1 (Homo sapiens) (UniProt Q05397); assay: small-molecule microarray binders of FAK, primary screen, biochemical, 635/667 nm fluorescence, BSA, DTT (AID 1130); details: PTK2 binding, 635 nm fluorescence, higher = more signal;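 note: composite of spot emission at 667 nm and signal to noise over triplicate slides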
Focal adhesion kinase 1 (Homo sapiens), sequence (Q05397 whole entry, looked up): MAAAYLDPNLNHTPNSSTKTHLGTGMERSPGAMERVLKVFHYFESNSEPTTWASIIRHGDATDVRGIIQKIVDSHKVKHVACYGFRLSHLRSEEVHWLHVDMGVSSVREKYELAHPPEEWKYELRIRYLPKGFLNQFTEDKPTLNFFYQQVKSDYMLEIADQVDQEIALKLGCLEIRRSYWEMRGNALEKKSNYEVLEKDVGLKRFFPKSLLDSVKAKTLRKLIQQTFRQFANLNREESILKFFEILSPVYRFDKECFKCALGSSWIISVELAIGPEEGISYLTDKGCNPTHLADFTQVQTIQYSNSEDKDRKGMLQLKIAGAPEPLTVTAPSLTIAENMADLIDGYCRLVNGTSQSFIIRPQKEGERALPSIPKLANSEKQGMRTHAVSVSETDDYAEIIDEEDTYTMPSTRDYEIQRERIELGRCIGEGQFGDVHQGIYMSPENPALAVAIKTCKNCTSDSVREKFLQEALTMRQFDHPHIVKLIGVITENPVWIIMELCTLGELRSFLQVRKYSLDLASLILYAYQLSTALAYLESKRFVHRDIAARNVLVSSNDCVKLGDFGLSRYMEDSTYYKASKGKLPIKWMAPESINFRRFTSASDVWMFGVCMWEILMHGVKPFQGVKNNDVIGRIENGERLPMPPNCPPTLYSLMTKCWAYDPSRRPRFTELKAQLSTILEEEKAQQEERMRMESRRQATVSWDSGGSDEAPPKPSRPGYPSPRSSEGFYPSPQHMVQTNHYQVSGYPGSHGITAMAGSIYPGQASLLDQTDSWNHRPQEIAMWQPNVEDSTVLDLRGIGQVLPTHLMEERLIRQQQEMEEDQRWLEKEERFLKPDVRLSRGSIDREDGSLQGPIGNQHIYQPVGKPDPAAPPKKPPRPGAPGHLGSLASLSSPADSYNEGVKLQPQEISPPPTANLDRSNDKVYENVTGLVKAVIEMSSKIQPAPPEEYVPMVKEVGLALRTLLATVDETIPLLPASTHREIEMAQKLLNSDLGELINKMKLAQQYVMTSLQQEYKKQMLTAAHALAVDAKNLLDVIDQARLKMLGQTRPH

[4] = test system: Fibrinogen (Alexa647-labelled); assay: fibrinogen binders on compound microarrays, profiling panel, artefact control for SMM control-protein annotation, biochemical, small-molecule microarray, 635/667 nm fluorescence (AID 1131); details: fibrinogen-A647 binding fluorescence, higher = more signal;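 note: z-score merges 667 nm fluorescence with per-spot signal-to-noise over triplicate slides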
[5] = molecular target: Follistatin (Homo sapiens) (UniProt P19883); assay: follistatin binders on small-molecule microarrays, primary screen, biochemical, small-molecule microarray, 635/667 nm fluorescence (AID 1132); details: FST binding, 635 nm fluorescence, higher = more signal
Follistatin (Homo sapiens), sequence (P19883 whole entry, looked up): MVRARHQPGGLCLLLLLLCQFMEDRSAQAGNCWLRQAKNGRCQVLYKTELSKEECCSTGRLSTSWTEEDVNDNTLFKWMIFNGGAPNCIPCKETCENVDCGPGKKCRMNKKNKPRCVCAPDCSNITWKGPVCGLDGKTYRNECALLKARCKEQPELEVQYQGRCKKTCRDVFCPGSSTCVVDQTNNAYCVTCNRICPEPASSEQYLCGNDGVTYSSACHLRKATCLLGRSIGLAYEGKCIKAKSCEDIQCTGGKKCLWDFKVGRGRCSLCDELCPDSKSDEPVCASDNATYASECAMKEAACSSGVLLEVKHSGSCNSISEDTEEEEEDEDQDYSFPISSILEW

[6] = molecular target: Fibroblast growth factor 2 (Homo sapiens) (UniProt P09038); assay: FGF2 binders on small-molecule microarrays, primary screen, biochemical, small-molecule microarray, 635/667 nm fluorescence (AID 1133); details: small-molecule microarray binding, FGF2, fluorescence 635/667; higher = more signal
Fibroblast growth factor 2 (Homo sapiens), sequence (P09038 whole entry, looked up): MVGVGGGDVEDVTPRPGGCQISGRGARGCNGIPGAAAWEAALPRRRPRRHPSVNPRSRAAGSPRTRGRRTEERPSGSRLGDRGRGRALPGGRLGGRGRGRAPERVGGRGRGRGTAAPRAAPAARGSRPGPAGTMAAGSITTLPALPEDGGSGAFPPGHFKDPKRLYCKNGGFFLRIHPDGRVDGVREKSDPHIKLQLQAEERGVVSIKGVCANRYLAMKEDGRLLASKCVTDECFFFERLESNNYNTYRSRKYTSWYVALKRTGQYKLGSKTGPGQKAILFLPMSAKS

[7] = mitochondrial membrane potential change in A549 cells, profiling panel, cell-based, JC-1 fluorescence, basal, 24 h, 100 nL (AID 1138); details: higher = more signal;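 note: A549 lung adenocarcinoma cells under basal conditions with no added stimulus; test concentration not given here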
Lefty1 = Lefty1 binders on small-molecule microarrays, primary screen, biochemical, small-molecule microarray, 635/667 nm fluorescence (AID 1139); details: small-molecule microarray binding, fluorescence 635/667; higher = more signal
[8] = test system: wheat germ agglutinin (Triticum aestivum), Alexa647-labelled; assay: wheat germ agglutinin binders on compound microarrays, profiling panel, artefact control for SMM control-protein annotation, biochemical, small-molecule microarray, 635/667 nm fluorescence (AID 1140); details: WGA-A647 binding, 635 nm fluorescence, higher = more signal;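 note: score merges 667 nm feature emission with signal to noise over triplicate slides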
[9] = molecular target: Luciferin 4-monooxygenase (Photinus pyralis) (UniProt P08659); assay: firefly luciferase enzyme inhibitors, primary screen, biochemical, luminescence, purified enzyme, 2006 set (AID 1141); details: SteadyGlo luminescence, 30 min, higher = more signal, called active from +8 up or from −8 down;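 note: cell-free assay with purified firefly luciferase at 100 ng per well in PBS; test concentration not given here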
Luciferin 4-monooxygenase (Photinus pyralis), sequence (P08659 whole entry, looked up): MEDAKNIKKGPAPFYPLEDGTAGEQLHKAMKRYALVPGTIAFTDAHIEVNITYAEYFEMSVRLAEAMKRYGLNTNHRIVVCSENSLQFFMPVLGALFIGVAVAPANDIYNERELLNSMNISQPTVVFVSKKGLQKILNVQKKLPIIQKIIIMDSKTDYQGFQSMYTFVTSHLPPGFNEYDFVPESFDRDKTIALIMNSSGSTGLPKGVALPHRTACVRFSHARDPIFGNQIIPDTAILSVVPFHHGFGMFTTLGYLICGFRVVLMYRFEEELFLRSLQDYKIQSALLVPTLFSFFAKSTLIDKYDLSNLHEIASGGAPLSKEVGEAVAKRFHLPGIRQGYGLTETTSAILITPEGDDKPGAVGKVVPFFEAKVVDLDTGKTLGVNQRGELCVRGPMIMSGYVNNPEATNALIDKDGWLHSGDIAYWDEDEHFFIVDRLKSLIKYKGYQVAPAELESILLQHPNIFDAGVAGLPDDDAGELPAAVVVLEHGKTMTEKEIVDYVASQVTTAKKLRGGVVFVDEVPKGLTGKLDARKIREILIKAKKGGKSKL

[10] = test system: Wnt5a (protein binding on small-molecule microarray); assay: Wnt5a binders on small-molecule microarray, primary screen, biophysical, 635/667 nm fluorescence (AID 1142); details: 635 nm fluorescence, higher = more signal;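 note: fluorescence read at 667 nm with signal to noise per printed feature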
[11] = cell viability in Huh7 cells, primary screen, cytotoxicity control for HCV replication inhibitor project, CellTiter-Glo luminescence, basal, 48 h (AID 1143); details: Huh7 HCV replicon, higher = more signal, called active from +8 up or from −8 down;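 note: Huh7 hepatoma cells carrying a hepatitis C replication reporter with no stimulus; test concentration not given here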
[12] = P. aeruginosa biofilm formation inhibitors, primary screen, PAO1 strain, BacTiter-Glo luminescence, LB-PBS (AID 1144); details: 12 h, higher = more signal
[13] = CREB reporter modulators without forskolin, primary screen, cell-based, PC12, CRE-LacZ reporter, unstimulated (AID 1145); details: no forskolin, luminescence, 4.5 h, higher = more signal, called active from +8 up or from −8 down
[14] = CREB reporter modulators under forskolin, primary screen, cell-based, PC12, CRE-LacZ reporter, forskolin-stimulated (AID 1146); details: luminescence, 4.5 h, higher = more signal, called active from +8 up or from −8 down;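 note: PC12 cells with 6xCRE LacZ reporter stimulated by forskolin 10 µM; beta-galactosidase reporter signal reflecting CREB driven transcription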
[15] = molecular target: Streptavidin (Streptomyces avidinii) (UniProt P22629); assay: streptavidin binders on small-molecule microarray, primary screen, artefact control for SMM compound annotation, biophysical, 635/667 nm fluorescence (AID 1147); details: streptavidin binding, higher = more signal;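 note: signal reflects streptavidin binding to arrayed compounds as a control protein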
Streptavidin (Streptomyces avidinii), sequence (P22629 whole entry, looked up): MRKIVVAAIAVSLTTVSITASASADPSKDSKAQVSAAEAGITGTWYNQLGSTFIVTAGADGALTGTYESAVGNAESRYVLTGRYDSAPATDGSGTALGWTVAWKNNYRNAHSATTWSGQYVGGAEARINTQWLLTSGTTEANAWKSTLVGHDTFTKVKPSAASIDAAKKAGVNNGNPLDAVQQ

[16] = small-molecule binders of probe aInhba, primary screen, biochemical, small-molecule microarray, 635/667 nm fluorescence (AID 1148); details: higher = more signal;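 note: score merges 667nm spot fluorescence with signal-to-noise for antibody binding to printed compounds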
Torsin-1A (Homo sapiens) [17] = molecular target: Torsin-1A (Homo sapiens) (UniProt O14656); assay: torsin A binders from cell lysate, primary screen, small-molecule microarray, wild-type, 635/667 nm (AID 1149); details: COS7 hTOR1A-WT lysate, 635 nm fluorescence, higher = more signal
Torsin-1A (Homo sapiens), sequence (O14656 whole entry, looked up): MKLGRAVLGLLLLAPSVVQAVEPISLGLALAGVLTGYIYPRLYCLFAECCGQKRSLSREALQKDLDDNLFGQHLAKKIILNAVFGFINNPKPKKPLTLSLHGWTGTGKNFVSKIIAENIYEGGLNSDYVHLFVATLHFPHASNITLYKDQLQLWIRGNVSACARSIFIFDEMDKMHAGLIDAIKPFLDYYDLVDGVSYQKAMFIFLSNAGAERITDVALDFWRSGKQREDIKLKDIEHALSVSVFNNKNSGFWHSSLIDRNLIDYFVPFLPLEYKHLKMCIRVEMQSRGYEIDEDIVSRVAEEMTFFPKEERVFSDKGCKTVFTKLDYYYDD

Torsin-1A (Homo sapiens) [18] = molecular target: Torsin-1A (Homo sapiens) (UniProt O14656); assay: small-molecule binders of mutant TOR1A in lysate, primary screen, cell lysate, small-molecule microarray, COS7 lysate, 635/667 nm fluorescence (AID 1150); details: COS7 hTOR1A mutant lysate, 635 nm fluorescence, higher = more signal;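 note: score pools 667 nm emission and signal to noise measuring lysate protein binding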
[19] = test system: Sonic hedgehog protein (Shh); assay: small-molecule binders of Shh protein, primary screen, biochemical, small-molecule microarray, 635/667 nm fluorescence (AID 1151); details: small-molecule microarray binding, 635 nm fluorescence; higher = more signal;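 note: Shh protein binding to compounds spotted on small-molecule microarray slides; score combines spot fluorescence intensity with signal-to-noise across triplicate slides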

SMILES	composite z-score [1]	composite z-score [2]	composite z-score [3]	composite z-score [4]	composite z-score [5]	composite z-score [6]	z-score [7]	composite z-score (Lefty1)	composite z-score [8]	z-score [9]	composite z-score [10]	z-score [11]	z-score [12]	z-score [13]	z-score [14]	composite z-score [15]	composite z-score [16]	composite z-score (Torsin-1A (Homo sapiens) [17])	composite z-score (Torsin-1A (Homo sapiens) [18])	composite z-score [19]
C=C(COC)/C(=C/C[C@@H](OC(=O)c1ccncc1)c1ccccc1OCCO)c1cnc2ccccc2c1	1.27	1.17	0.276	0.848	1.47	1.6	1.5	1.56	1.39	-1.17 (inactive)	1.09	-3 (inactive)	1.45 (inactive)	18.2 (active)	1.24 (inactive)	1.93	0.0422	0.113	1.15	2.07
[N-]=[N+]=NCc1ccccc1[C@H]1OC(c2ccc(OCCCO)cc2)=N[C@@]1(Cc1ccccc1N=[N+]=[N-])C(=O)N1CCOCC1	0.574	1.21	0.993	1.04	0.526	-0.335	0.704	0.0349	1.07	-2.44 (inactive)	0.135	-3.35 (inactive)	-0.149 (inactive)	2.61 (inactive)	-0.529 (inactive)	1.24	0.222	0.249	0.488	-1.15
CCOC(=O)C[C@H]1[C@H](OC(=O)c2ccc(-c3ccccc3)cc2)[C@@H](NC(=O)C2CCCCC2)c2cc(OCCCO)ccc2N1C(=O)Cc1ccc(OC)cc1	0.132	0.365	0.106	0.267	0.2	0.345	0.47	0.867	0.229	0.347 (inactive)	-0.12	-0.137 (inactive)	-0.105 (inactive)	-0.155 (inactive)	-0.185 (inactive)	0.226	-0.0259	0.061	0.391	0.106
CC(C)[Si](C#Cc1ccccc1)(O[C@H](c1ccccc1)c1cn(Cc2ccccc2)nn1)C(C)C	0.409	1.11	0.188	0.588	1.11	1.3	-0.485	-0.0104	0.139	-1.3 (inactive)	-0.0899	-2.32 (inactive)	-0.519 (inactive)	-0.635 (inactive)	-1.08 (inactive)	0.983	-0.222	0.555	0.841	0.375
CCCCCN1CC=CC23O[C@@H]4/C=C\CCCOC(=O)C4[C@H]2C(=O)N(CCCCCO)[C@@H]3C1=O (stereo not given in full)	0.163	-0.766	-0.565	-0.832	-0.38	-1.11	0.27	-0.0788	-0.662	-3.1 (inactive)	-0.827	-0.347 (inactive)	-0.678 (inactive)	-1.03 (inactive)	0.0118 (inactive)	-0.878	-0.128	-2.11	-1.09	-0.0251
CC[C@@H](O[Si](C#C[Si](C(C)C)(C(C)C)C(C)C)(C(C)C)C(C)C)c1cn([C@H](CO)Cc2ccccc2)nn1	0.0554	0.339	0.324	0.412	0.448	0.729	-0.208	1.21	0.884	0.635 (inactive)	-0.142	0.0926 (inactive)	-0.805 (inactive)	-0.607 (inactive)	-0.038 (inactive)	0.391	0.0104	0.0922	-0.209	1.24
COCCOC(=O)N1C(=O)[C@@]2(c3cc(C#CCCO)ccc31)[C@H](C(=O)N1CCN(c3ncccn3)CC1)[C@H]1C(=O)O[C@H](c3ccccc3)[C@H](c3ccccc3)N1[C@@H]2c1ccc(OCCO)cc1	1.12	1.23	-0.293	0.972	1.21	1.29	-1.28	0.92	1.02	-0.21 (inactive)	0.624	-0.445 (inactive)	0.386 (inactive)	1.05 (inactive)	0.136 (inactive)	1.26	0.0528	-0.279	0.458	1.99
COc1ccc(NN2C(C(O)c3ccccc3)C=CC3C(=O)N(C4CCCCC4)C(=O)C32)cc1 (stereo not given)	0.864	1.26	0.82	0.996	0.925	0.202	0.338	0.769	1.03	-0.684 (inactive)	0.272	-2.44 (inactive)	-1.71 (inactive)	0.127 (inactive)	1.65 (inactive)	0.929	0.19	0.473	0.37	0.871
CCN1C(=O)C2CC(=O)C3C(CN(S(=O)(=O)c4ccc(C)cc4)C3c3ccc(C)cc3)C2C1=O (stereo not given)	1.98	1.18	1.09	-0.38	-0.238	-0.315	0.0148	-0.573	-0.0147	0.12 (inactive)	0.235	-1.49 (inactive)	1.03 (inactive)	-0.676 (inactive)	-0.202 (inactive)	0.851	-0.0471	0.364	0.915	0.184
CCOC(=O)C[C@H]1[C@H](OC(=O)c2cc3ccccc3oc2=O)[C@@H](NC(=O)c2ccc(-c3ccccc3)cc2)c2cc(OCCCO)ccc2N1C(=O)Cc1ccc(OC)cc1	0.396	1.19	0.414	0.522	0.679	1.41	-0.424	0.907	0.266	0.853 (inactive)	0.391	-0.346 (inactive)	-0.301 (inactive)	0.666 (inactive)	0.0179 (inactive)	0.385	-0.0095	0.195	0.775	0.989
